# Literature values as cited in PubChem BioAssay AID977611.
# The campaign covered roughly 3,900 compounds. About 3,900 (100%) were called active. No cut-off is given here; in the data, nearly all actives have Kd up to about 4200 µM. The set was probably picked from earlier hits. The list shows a part of the results. Starred links: 1 amine or outer side, 2 acyl side, 3 side chain; linkers in the order of their positions; H or OH if unused. *1 amine or outer side, *2 acyl side, *3 side chain or, on linkers, in order; H or OH if unused. Where a SMILES comes first, the peptide text is derived from it. Non-standard residues stand in square brackets, D forms with d. Square brackets hold non-standard residues; d marks the D form. Residues, ends and D or L forms follow the SMILES beside them. Peptide text beside a SMILES is read from it. [ ]: non-standard residue; d: D form. X1 = O=C([C@H](Cc1ccc(O[P+](O)(O)O)cc1)N[*:1])[*:2]; Orn(CH(NH2)2) = NC(N)NCCC[C@H](N)C(=O)O
# Assay: PubChem AID 977611
# Details: PDB protein-ligand complexes, literature Kd
molecule,measurement,setting,value
H-DWDFLPP-NH2,Kd,"protein: Gamma-aminobutyric acid receptor-associated protein, PDB entry 3dow",11.5 µM (active)
CC(C)C[C@H](NC(=O)[C@H](Cc1ccccc1)NC(=O)[C@@H]1CCCN1C(=O)[C@@H](NC(=O)[C@H](CC(C)C)NC(=O)[C@H](CO)NC(=O)[C@H](Cc1c[nH]cn1)NC(=O)[C@H](Cc1c[nH]c2ccccc12)NC(=O)[C@@H]1CCCN1C(=O)[C@H](Cc1ccccc1)NC(=O)[C@@H](N)C(C)C)C(C)C)C(=O)N[C@@H](C)C(=O)N1CCC[C@H]1C(=O)N[C@@H](CO)C(=O)N[C@@H](CCC(N)=O)C(=O)O (H-VFPWHSLVPFLAPSQ-OH),Kd,"protein: Ataxin-1, PDB entry 2m41",8 µM (active)
C=CCO[C@]1(C(=O)O)C[C@@H](O[C@]2(C(=O)O)C[C@@H](O)[C@@H](O)[C@@H]([C@H](O)CO[C@]3(C(=O)O)C[C@@H](O)[C@@H](O)[C@@H]([C@H](O)CO)O3)O2)[C@@H](O)[C@@H]([C@H](O)CO)O1,Kd,"protein: antigen binding fragment of mAb S25-26, PDB entry 4m7j",0.781 µM (active)
CC(=O)N[C@@H](CC(=O)O)C(=O)N[C@H](C(=O)N[C@@H](CCC(=O)O)C(=O)N[C@H](C(=O)N[C@@H](Cc1ccc(O[P+](O)(O)O)cc1)C(=O)N[C@@H](CCC(=O)O)C(=O)N[C@@H](CO)C(=O)N1CCC[C@H]1C(=O)N[C@@H](Cc1ccc(O[P+](O)(O)O)cc1)C(=O)N[C@@H](C)C(=O)N[C@@H](CC(=O)O)C(=O)N1CCC[C@H]1C(=O)N[C@@H](CCC(=O)O)C(N)=O)C(C)C)[C@@H](C)O (Ac-DTEV[X1]ESP[X1]ADPE-NH2),Kd,"protein: C-termainl SH2 domain from phospholipase C-gamma-1 comprising residues 663-759( PLC?), PDB entry 2fci",0.07 µM (active)
CC(C)[C@H](NC(=O)[C@H](CCC(=O)O)NC(=O)[C@@H](NC(=O)[C@@H](N)CC(=O)O)[C@@H](C)O)C(=O)N[C@@H](Cc1ccc(O)cc1)C(=O)N[C@@H](CCC(=O)O)C(=O)N[C@@H](CO)C(=O)N1CCC[C@H]1C(=O)N[C@@H](Cc1ccc(O[P+](O)(O)O)cc1)C(=O)N[C@@H](C)C(=O)N[C@@H](CC(=O)O)C(=O)N1CCC[C@H]1C(=O)N[C@@H](CCC(=O)O)C(=O)O (H-DTEVYESP[X1]ADPE-OH),Kd,"protein: Proto-oncogene vav, PDB entry 2mc1",71 µM (active)
O=C(Nc1ccc(-c2nn[nH]n2)cc1Cc1ccccc1)c1cccc(CC2CCCCC2)n1,Kd,"protein: KSHV Protease, PDB entry 4p3h",1 µM (active)
CN(C)c1cc[n+](Cc2ccc(-c3ccccc3)cc2)cc1,Kd,"protein: Human choline kinase a1, PDB entry 4cg9",0.62 µM (active)
CN(C)c1cc[n+](Cc2ccc(CCCCc3ccc(CN4C=CC(N(C)c5ccc(Cl)cc5)C=C4)cc3)cc2)cc1,Kd,"protein: Human choline kinase a1, PDB entry 4cg8",0.11 µM (active)
CN(C)c1cc[n+](Cc2ccc(-c3ccc(Cn4cnc(=N)c5[nH]cnc54)cc3)cc2)cc1,Kd,"protein: CHOLINE KINASE ALPHA, PDB entry 4br3",1.9 µM (active)
CN(C)c1cc[n+](Cc2ccc(CCc3ccccc3)cc2)cc1,Kd,"protein: Human choline kinase a1, PDB entry 4cga",0.4 µM (active)
CC(=O)N[C@H]1[C@H](O[C@H]2[C@H](O)[C@@H](O)[C@H](O[C@H]3[C@H](O)[C@@H](CO)OC[C@@H]3NC(C)=O)O[C@@H]2C(=O)O)O[C@H](CO)[C@@H](O)[C@@H]1O[C@@H]1O[C@H](C(=O)O)[C@@H](O)[C@H](O)[C@H]1O,Kd,"protein: murine cd44 hyaluronan binding domain, PDB entry 4mrd",428 µM (active)
CC(=O)N[C@H]1[C@H](O[C@@H]2[C@@H](O)[C@@H](O)O[C@H](CO)[C@@H]2O[C@H]2O[C@H](CO[C@@H]3O[C@@H](C)[C@H](O)[C@@H](O)[C@H]3O)[C@@H](O)[C@H](O)[C@H]2O)O[C@H](CO)[C@@H](O)[C@@H]1O,Kd,"protein: TAIL SPIKE PROTEIN(D339N mutant), PDB entry 2x6x",210 µM (active)
CC(=O)N[C@@H]1[C@@H](O[C@H]2O[C@H](CO)[C@H](O[C@H]3O[C@H](CO[C@@H]4O[C@@H](C)[C@H](O)[C@@H](O)[C@H]4O)[C@@H](O)[C@H](O)[C@H]3O)[C@H](O[C@@H]3O[C@H](CO)[C@@H](O)[C@H](O)[C@H]3NC(C)=O)[C@H]2O)[C@H](O)[C@@H](CO[C@H]2O[C@H](CO)[C@@H](O)[C@H](O)[C@H]2O)O[C@H]1O,Kd,"protein: TAIL SPIKE PROTEIN(D339A mutant), PDB entry 2x6y",26 µM (active)
same,Kd,"protein: TAIL SPIKE PROTEIN, PDB entry 2x85",129 µM (active)
CC(=O)N[C@@H]1[C@@H](O[C@H]2O[C@H](CO)[C@H](O[C@H]3O[C@H](CO[C@@H]4O[C@@H](C)[C@H](O)[C@@H](O)[C@H]4O)[C@@H](O)[C@H](O)[C@H]3O)[C@H](O[C@@H]3O[C@H](CO)[C@@H](O)[C@H](O)[C@H]3NC(C)=O)[C@H]2O)[C@H](O)[C@@H](CO[C@H]2O[C@H](CO)[C@@H](O)[C@H](O)[C@H]2O)O[C@@H]1O,Kd,"protein: TAIL SPIKE PROTEIN(E372Q mutant), PDB entry 2x6w",0.079 µM (active)
CC(=O)N[C@H]1[C@H](O[C@@H]2[C@H](O[C@]3(C(=O)O)C[C@H](O)[C@@H](NC(C)=O)[C@H]([C@H](O)[C@H](O)CO)O3)[C@@H](O)[C@H](O[C@H]3[C@H](O)[C@@H](O)[C@H](O)O[C@@H]3CO)O[C@@H]2CO)O[C@H](CO)[C@H](O)[C@@H]1O[C@@H]1O[C@H](CO)[C@H](O)[C@H](O)[C@H]1O,Kd,"protein: ECXA, PDB entry 4l6t",0.032 µM (active)
CC(=O)N[C@@H]1[C@@H](O)[C@H](O[C@@H]2O[C@H](CO)[C@@H](O[C@@H]3O[C@H](CO[C@H]4O[C@H](CO)[C@@H](O)[C@H](O)[C@@H]4O[C@@H]4O[C@H](CO)[C@@H](O)[C@H](O)[C@H]4NC(C)=O)[C@@H](O)[C@H](O[C@H]4O[C@H](CO)[C@@H](O)[C@H](O)[C@@H]4O[C@@H]4O[C@H](CO)[C@@H](O)[C@H](O)[C@H]4NC(C)=O)[C@@H]3O)[C@H](O)[C@H]2NC(C)=O)[C@@H](CO)O[C@H]1NC(=O)C[C@H](N)C(=O)O,Kd,"protein: LECTIN, PDB entry 3zyr",4.6 µM (active)
Nc1c(I)c(C(=O)O)c(I)c(C(=O)O)c1I,Kd,"protein: EXTRACELLULAR PROTEIN 6, PDB entry 4b9h",4.5 µM (active)
NCCCCNCCCN,Kd,"protein: Phospholipase A2 VRV-PL-VIIIa, PDB entry 4qf8",0.031 µM (active)
N/C=C/CCNCCCN,Kd,"protein: Putrescine-binding periplasmic protein (S38T, D39E, S87Y, A182D, D247S, F276W, L348Q mutation), PDB entry 4jdf",6400 µM (active)
COc1ccc2c(CC(=O)O)coc2c1,Kd,"protein: Pantothenate synthetase (T2A, E77G mutation), PDB entry 4ddh",500 µM (active)
Nc1nc(N)c2nc(CNc3ccc(C(=O)N[C@@H](CCC(=O)O)C(=O)O)cc3)cnc2n1,Kd,"protein: Folate receptor beta, PDB entry 4kn1",0.144 µM (active)
NC1NC(=O)c2nc(CNc3ccc(C(=O)N[C@@H](CCC(=O)O)C(=O)O)cc3)cnc2N1 (stereo partly drawn),Kd,"protein: Folate receptor alpha, PDB entry 4lrh",0.00019 µM (active)
same,Kd,"protein: Folate receptor beta, PDB entry 4kmz",0.0027 µM (active)
NC1NC(=O)c2c(CCc3ccc(C(=O)N[C@@H](CCC(=O)O)C(=O)O)cc3)c[nH]c2N1 (stereo partly drawn),Kd,"protein: Folate receptor beta, PDB entry 4kn2",0.054 µM (active)
N[C@H](CNc1nc(-c2ccncc2)nc2sc3c(c12)CCCC3)Cc1ccccc1,Kd,"protein: PROTEIN KINASE C IOTA TYPE, PDB entry 3zh8",0.341 µM (active)
O=C(CO[P+](O)(O)O)NO,Kd,"protein: Fructose-bisphosphate aldolase, PDB entry 4del",0.0211 µM (active)
O=C(O)[C@H](O)CO[P+](O)(O)O,Kd,"protein: human phosphoglycerate kinase, PDB entry 3c39",109 µM (active)
O=C(O)CO[P+](O)(O)O,Kd,"protein: TRIOSEPHOSPHATE ISOMERASE (A198V, C202A, C222N mutation), PDB entry 4bi6",113 µM (active)
same,Kd,"protein: TRIOSEPHOSPHATE ISOMERASE (C202A mutation), PDB entry 4bi7",26.4 µM (active)
O=C(CO)[C@@H](O)[C@H](O)[C@H](O)CO[P+](O)(O)O,Kd,"protein: Glucokinase regulatory protein, PDB entry 3w0l",0.095 µM (active)
O=C(O)c1ccc(-c2ccc(C(=S)NCc3ccc(-c4ccnn4-c4ccc(Cl)c(Cl)c4)cc3)c(Cl)c2)o1,Kd,"protein: Replication protein A 70 kDa DNA-binding subunit, PDB entry 4lwc",0.19 µM (active)
COCCO[C@@H]1COCCOC[C@H]1OCCOC,Kd,"protein: METAL-BINDING PROTEIN YODA, PDB entry 4aw8",0.022 µM (active)
C[C@@H](O)[C@H](NC(=O)[C@@H]1CCCN1C(=O)[C@H](CO)NC(=O)[C@H](Cc1ccc(O)cc1)NC(=O)[C@H](CO)NC(=O)[C@@H]1CCCN1)C(=O)N[C@@H](CO)C(=O)N1CCC[C@H]1C(=O)N[C@H](C=O)CO (H-PSYSPTSPS-aldehyde),Kd,"protein: CTD INTERACTING DOMAIN of RNA processing factor SCAF8(N15M/Y17M), PDB entry 3d9o",1000 µM (active)
C[C@@H](O)[C@H](NC(=O)[C@@H]1CCCN1C(=O)[C@H](CO[P+](O)(O)O)NC(=O)[C@H](Cc1ccc(O)cc1)NC(=O)[C@H](CO)NC(=O)[C@@H]1CCCN1)C(=O)N[C@@H](CO[P+](O)(O)O)C(=O)N1CCC[C@H]1C=O,Kd,"protein: CTD INTERACTING DOMAIN of RNA processing factor SCAF8(R112T), PDB entry 3d9p",29 µM (active)
C[C@@H](O)[C@H](NC(=O)[C@@H]1CCCN1C(=O)[C@H](CO[P+](O)(O)O)NC(=O)[C@H](Cc1ccc(O)cc1)NC(=O)[C@H](CO)NC(=O)[C@@H]1CCCN1)C(=O)N[C@@H](CO)C(=O)N1CCC[C@H]1C(=O)N[C@@H](CO)C(=O)O,Kd,"protein: Rtt103 CTD-interacting domain, PDB entry 2l0i",15 µM (active)
NC(=S)Nc1ccc(C[C@H](CN(CC(=O)O)[C@H]2CCCC[C@@H]2N(CC(=O)O)CC(=O)O)N(CC(=O)O)CC(=O)O)cc1,Kd,"protein: Neutrophil gelatinase-associated lipocalin (mutation), PDB entry 4iaw",0.000234 µM (active)
same,Kd,"protein: Neutrophil gelatinase-associated lipocalin (mutation), PDB entry 4iax",0.000273 µM (active)
N#CCCNc1nonc1-c1nc2ccccc2n1CC(=O)c1ccc(N)cc1,Kd,"protein: Tubulin, PDB entry 4o2a",1.8 µM (active)
CC[C@H](C)[C@H](N)C(=O)N[C@@H](CO)C(=O)N[C@@H](CCCNC(N)N)C(=O)N[C@@H](CO)C(=O)N[C@H](C(=O)N[C@@H](CO[P+](O)(O)O)C(=O)N1CCC[C@H]1C(=O)N[C@H](C(=O)N[C@@H](Cc1ccccc1)C(=O)N[C@@H](CC(N)=O)C(=O)N[C@@H](CCCCN)C(=O)N[C@@H](CCC(N)=O)C(=O)O)[C@@H](C)O)[C@@H](C)O,Kd,"protein: Breast cancer type 1 susceptibility protein, PDB entry 1t29",0.9 µM (active)
CSCC[C@H](NC(=O)[C@@H]1CCCN1C(=O)[C@H](Cc1ccc(O)cc1)NC(=O)[C@@H](N)Cc1ccccc1)C(=O)N[C@@H](CC(C)C)C(=O)N[C@@H](CCCNC(N)N)C(=O)N[C@@H](Cc1ccc(O)cc1)C(=O)N[C@H](C(=O)N[C@@H](CC(N)=O)C(=O)NCC(=O)N1CCC[C@H]1C(=O)N1CCC[C@H]1C(=O)N1CCC[C@H]1C(=O)N[C@H](C(=O)O)[C@@H](C)O)[C@@H](C)O (H-FYPML[Orn(CH(NH2)2)]YTNGPPPT-OH),Kd,"protein: SUN domain-containing protein 2, PDB entry 4fi9",0.0456 µM (active)
CC(C)C[C@H](NC(=O)[C@@H]1CCCN1C(=O)CNC(=O)[C@H](Cc1ccccc1)NC(=O)[C@@H](N)CC(=O)O)C(=O)N[C@H](C(=O)NCC(=O)N[C@@H](C)C(=O)O)C(C)C (H-DFGPLVGA-OH),Kd,"protein: ?-adaptin ear domain of GGA3, PDB entry 1p4u",5 µM (active)
CC(C)[C@H](NC(=O)[C@H](CCCNC(N)N)NC(=O)[C@@H](NC(=O)[C@@H]1CCCN1)[C@@H](C)O)C(=O)N[C@@H](CO)C(=O)N[C@@H](CO[P+](O)(O)O)C(=O)N1CCC[C@H]1C(=O)N[C@H](C(=O)N[C@@H](Cc1ccccc1)C(=O)NCC(=O)N[C@@H](C)C(=O)N[C@H](C(=O)O)[C@@H](C)O)C(C)C,Kd,"protein: Breast cancer type 1 susceptibility protein, PDB entry 1y98",3.7 µM (active)
